About 1,600 (0.52%) of roughly 310,000 compounds were called active.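 Rule for the calls: active = activation above the mean of controls blocked by dofetilide plus 5 SD; inactive = the rest.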 This excerpt belongs to a sample that is enriched for actives. Square brackets hold non-standard residues; d marks the D form. Peptide text beside a SMILES is read from it. ξ: configuration not given here. ξM = CSCCC(N)C(=O)O
Biological target: Voltage-gated inwardly rectifying potassium channel KCNH2 (Homo sapiens) (UniProt Q12809)
Sequence (Q12809 whole entry, looked up): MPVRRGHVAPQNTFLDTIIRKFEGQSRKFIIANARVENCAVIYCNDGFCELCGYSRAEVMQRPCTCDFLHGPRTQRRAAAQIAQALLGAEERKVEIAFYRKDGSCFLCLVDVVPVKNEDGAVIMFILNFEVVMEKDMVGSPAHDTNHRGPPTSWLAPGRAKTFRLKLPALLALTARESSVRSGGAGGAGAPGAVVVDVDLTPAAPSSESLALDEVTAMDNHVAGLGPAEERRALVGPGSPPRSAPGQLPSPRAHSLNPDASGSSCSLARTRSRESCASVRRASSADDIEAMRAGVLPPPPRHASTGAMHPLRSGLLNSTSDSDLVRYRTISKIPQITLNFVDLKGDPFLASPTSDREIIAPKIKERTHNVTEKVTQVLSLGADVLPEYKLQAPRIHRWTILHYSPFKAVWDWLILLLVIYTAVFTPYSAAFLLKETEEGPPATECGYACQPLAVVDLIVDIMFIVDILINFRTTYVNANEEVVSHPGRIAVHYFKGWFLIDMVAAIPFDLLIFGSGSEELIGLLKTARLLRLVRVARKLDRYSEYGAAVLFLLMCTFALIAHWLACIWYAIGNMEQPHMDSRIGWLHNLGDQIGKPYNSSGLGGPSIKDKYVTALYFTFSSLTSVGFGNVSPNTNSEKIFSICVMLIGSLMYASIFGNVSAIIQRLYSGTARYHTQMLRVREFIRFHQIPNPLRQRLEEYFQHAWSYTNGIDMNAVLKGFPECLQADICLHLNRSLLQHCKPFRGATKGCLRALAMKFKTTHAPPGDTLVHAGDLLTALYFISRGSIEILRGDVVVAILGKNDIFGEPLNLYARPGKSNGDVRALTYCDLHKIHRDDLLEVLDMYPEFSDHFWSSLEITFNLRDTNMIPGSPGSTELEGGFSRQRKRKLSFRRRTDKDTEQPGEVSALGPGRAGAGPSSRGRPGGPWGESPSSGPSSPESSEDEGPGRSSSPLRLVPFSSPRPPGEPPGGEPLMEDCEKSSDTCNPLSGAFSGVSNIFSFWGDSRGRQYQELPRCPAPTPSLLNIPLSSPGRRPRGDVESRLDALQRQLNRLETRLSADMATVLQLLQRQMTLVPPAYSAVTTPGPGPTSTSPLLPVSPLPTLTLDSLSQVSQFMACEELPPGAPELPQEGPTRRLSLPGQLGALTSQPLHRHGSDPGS
Assay: compounds relieving dofetilide block of hERG – cell-based, CHO-hERG, FluxOR thallium flux, dofetilide IC70, primary screen (AID 1511);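 note: thallium influx through hERG after potassium depolarization seen as dye fluorescence rise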
Settings: dofetilide IC70 present, at 10 µM, active compounds read high

Structure (SMILES) | activation (rescue from dofetilide block), less the hit threshold
O=C(NNC(=S)NC1CCCCC1)c1ccccc1Cl | -19.3% (inactive)
Cc1cccc(NC(=S)NC(=O)c2ccc(Br)o2)c1 | 17.4% (active)
NC(=O)COc1ccc(C23CC4CC(CC(C4)C2)C3)cc1 | -4.82% (inactive)
O=[N+]([O-])c1ccc(N2CCN(c3ccc(F)cc3)CC2)cn1 | -4.38% (inactive)
CCc1ccc(NC(=O)COC(=O)c2cccs2)cc1 | -2.35% (inactive)
NS(=O)(=O)c1ccc(CNC(=O)c2ccc(Cl)cc2[N+](=O)[O-])cc1 | -2.96% (inactive)
COc1ccc(-c2cn(-c3ccc(OC)cc3)c(=S)[nH]2)cc1 | -3.47% (inactive)
Cc1cc(O)c(C2(O)C(=O)Nc3ccccc32)cc1C (centres undefined) | -4.06% (inactive)
O=C1CCN(CCc2ccccc2)CCN1CCOc1ccccc1 | -5.23% (inactive)
COc1cccc(CNCc2ccc3c(c2)OCO3)c1 | -1.37% (inactive)
N#Cc1c(-c2ccc(F)cc2)cc(C2CC2)nc1SCC(=O)c1cccs1 | 8.07% (active)
Cc1cc(C)c(S(=O)(=O)c2ccccc2)c(OC(=O)c2c(F)cccc2Cl)n1 | 8.53% (active)
CCC(C(=O)N1CCOCC1)n1c(C(=O)OC)cc2occc21 (centres undefined) | -6.73% (inactive)
Cc1cc([N+](=O)[O-])ccc1NC(=O)C1CCCO1 (centres undefined) | -1.96% (inactive)
COc1nc(NC2CCCCC2)nc(N2CCCCCC2)n1 | -7.83% (inactive)
O=C1CCN(CCCc2ccccc2)CCN1CCO | 5.3% (active)
CCOc1ccc2nc(N(CCCN(C)C)C(=O)c3ccc(C(=O)c4ccccc4)cc3)sc2c1 | -26.7% (inactive)
Cc1cc(C)c2c(=O)[nH]c(SCC(=O)Nc3ccc(Br)cc3)nc2n1 | -11.1% (inactive)
Cc1cc(C)c2c(n1)sc1c(=O)n(-c3ccccc3)c(=O)[nH]c12 | -5.76% (inactive)
Cc1cc(C)c2nc(NC(=O)C3CCCO3)sc2c1 (centres undefined) | 5.12% (active)
CCC1(C)Cc2c(sc3[nH]c(=S)n(Cc4ccccc4)c(=O)c23)CO1 (centres undefined) | 32.2% (active)
O=C(NC1CCCC1)C(c1c(F)cccc1Cl)N(C(=O)c1csnn1)C1CC1 (centres undefined) | -2.39% (inactive)
CCc1cc2c(=O)c(-c3ccc(F)cc3)c(C(F)(F)F)oc2cc1OCC(=O)O | -11.1% (inactive)
COC(=O)CNC(=O)C(CCSC)NC(C)=O (centres undefined) (Ac-[ξM]-Gly-OMe) | -1.31% (inactive)
OC(c1nnc(-c2ccccc2)o1)c1cccs1 (centres undefined) | -10.2% (inactive)

Structure (SMILES) | activation (rescue from dofetilide block), less the hit threshold
Cc1onc(-c2ccc(Cl)cc2)c1-c1ccnn1S(=O)(=O)c1ccc(Cl)cc1 | -7.23% (inactive)
NS(=O)(=O)c1cccc(NC(=O)CC23CC4CC(CC(Br)(C4)C2)C3)c1 | -7.94% (inactive)
COc1ccc(Cl)cc1C(=O)NNC(=S)NC1CCCC1 | 5.84% (active)
Cc1nc2ccc(C(=O)N/N=C/c3ccc(O)cc3)cc2[nH]1 | -13.1% (inactive)
CCCCCC1CCC(c2nnc(SCC(C)=O)o2)CC1 (centres undefined) | 5.95% (active)
Cc1cccc(NC(=O)c2ccc([N+](=O)[O-])o2)c1 | -12.5% (inactive)
N/C(=N\OC(=O)CC1CCCCC1)c1ccccc1 | -5.76% (inactive)
Cc1c(NC(=O)C(C)Oc2cccc(Cl)c2)c(=O)n(-c2ccccc2)n1C (centres undefined) | -2.29% (inactive)
COc1cc(S(=O)(=O)N2CCOCC2)ccc1NC(=O)COc1ccc(N(C)S(=O)(=O)c2ccc(C)cc2)cc1 | -22.3% (inactive)
CCN(CC)C(=O)CSc1nnc(C2CCCCC2)o1 | -6.69% (inactive)
COc1cc(OC)cc(/C(N)=N/O)c1 | -15.6% (inactive)
O=C(Nc1ccc(OCC(=O)N2CCOCC2)cc1)c1cc(F)c(F)cc1Cl | -9.32% (inactive)
CC12c3ccccc3C(c3ccccc31)C1C(=O)N(Cc3cccnc3)C(=O)C12 (centres undefined) | -9.37% (inactive)
CS(=O)(=O)N(CC(=O)NC1CCCC1)Cc1ccc(F)cc1 | 1.73% (inactive)
N#CC1=C(N)N(c2ccc(F)cc2)C(=O)C1 | 3.49% (inactive)
O=C1c2ccccc2C(=O)N1Cc1cc(-c2ccccc2Cl)no1 | 11.4% (active)
Cc1cccc(-c2nc3ccccc3c(=O)n2NC(=O)Cc2ccc(Cl)cc2)c1 | -2.81% (inactive)
S=C(Cc1ccc(Cl)cc1)N1CCOCC1 | -11.3% (inactive)
Cc1ccn(C(CC(=O)c2ccc(Br)cc2)C(=O)O)n1 (centres undefined) | 5% (active)
O=C(Cn1ccc2cc(S(=O)(=O)N3CCCC3)ccc21)NCc1ccccc1 | -5.85% (inactive)
Cc1ccc(NC(=S)NC2CCCC2)cc1 | 4.71% (active)
C/C(CC(=O)Nc1ccc(Cl)cc1)=N\NC(=O)C(=O)NCCO | -8.82% (inactive)
CCN1CCCC1CNC(=O)Cn1cnc2ccc(S(=O)(=O)N3CCC(C)CC3)cc2c1=O (centres undefined) | 7.23% (active)
CCOC(=O)Cc1cc(=O)[nH]c(=O)[nH]1 | -4% (inactive)
CCOC(=O)c1c(C)oc2cc(Sc3ccccc3)c(O)c(O)c12 | -5.84% (inactive)

Structure (SMILES) | activation (rescue from dofetilide block), less the hit threshold
CCOC(=O)CCCN1CC(O)=C(c2nc3ccccc3s2)C1=N | -12% (inactive)
CCCCOC(=O)c1ccc(NC(c2ccc(C)cc2)P(=O)(OC)OC)cc1 (centres undefined) | -14.4% (inactive)
Nc1nc(-c2ccccc2)cc(-c2ccccc2)n1 | -6.21% (inactive)
COc1ccc2cc(C(=O)NCC3CCCO3)[nH]c2c1 (centres undefined) | -3.17% (inactive)
S=c1[nH]c2ccccc2c2ccccc12 | 6.26% (active)
CC(=O)Cc1nsc(NC(=O)c2ccc(Cl)cc2Cl)n1 | -13.1% (inactive)
COc1cc(C(=O)Nn2c(O)c(C3=c4ccccc4=NC3=O)sc2=S)ccc1O | -14.6% (inactive)
Cc1c(C)c2c(OCC(=O)N[C@@H](C(=O)O)c3ccccc3)cc3c(c2oc1=O)CCC(C)(C)O3 | -2.69% (inactive)
Brc1ccc(Nc2c3c(nc4ncnn24)CCC3)cc1 | -14.2% (inactive)
N#Cc1c(NC(=O)CSc2nc3ccccc3c(=O)n2Cc2ccco2)sc2c1CCCC2 | -16.4% (inactive)
N#Cc1cccc(CN2CCC(=O)N(CCO)CC2)c1 | 1.97% (inactive)
COCCCNC(=O)[C@H]1N2C(=O)c3ccccc3C2SC1(C)C (some centres undefined) | -7.64% (inactive)
CCCCCN1CC(O)=C(c2ccccc2)C1=N | 5.35% (active)
Cc1cccc(C)c1NC(=O)CCS(=O)(=O)c1cccc2nsnc12 | -5.88% (inactive)
CS(=O)(=O)N(Cc1nc2sc3c(c2c(=O)[nH]1)CCCC3)C1CCCCC1 | -10.9% (inactive)
CN(C)CCCn1c(=O)n(Cc2ccccc2)c(=O)c2c3c(sc21)CCCCC3 | -10.2% (inactive)
O=C(O)CCCCOn1ccnc1 | -8.74% (inactive)
Cc1ccc(C)c(C(C)NC(=O)C2CCCO2)c1 (centres undefined) | -6.97% (inactive)
Cc1ccc2c(c1)nnc1nnc(SCC(=O)O)n12 | 1.69% (inactive)
Cc1ccc(NC(=O)c2cc([N+](=O)[O-])ccc2Cl)c(O)c1 | -3.14% (inactive)
O=[N+]([O-])c1ccccc1S(=O)(=O)Nc1cccc2cccnc12 | -0.19% (inactive)
COc1ccc(CCNC(=O)CSCc2ccc(Br)cc2)cc1OC | -9.1% (inactive)
O=C1Nc2cc(Cl)c(Cl)cc2N(O)N1c1ccccc1Cl | -11.3% (inactive)
Cc1cccc(NC(=S)NCCN(C2CCCCC2)C2CCCC2)c1 | -7.92% (inactive)
